PubChem BioAssay AID720690 (Broad Institute, 2013)
Entries with a potency or affinity are not part of this list. Active and inactive are the calls of the source.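 Rule for the calls: active = every repeat run showing a signal drop whose fitted half-maximal concentration is at most twice the top tested concentration; inconclusive = repeat runs disagree, or flat partial drop, or poor fit; inactive = the rest.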

Test: HEK293T cytotoxicity, dose response, cytotoxicity control for miR-122 modulator project, cell-based, activator set, cherry-pick (AID 720690)
Details: HEK293T viability, CellTiter-Glo luminescence, 48 h; series mostly up to 26 µM

Row | Structure (SMILES) | outcome
1 | O=C(NC[C@H]1N[C@H](CO)[C@@H]1c1ccc(-c2ccccc2F)cc1)c1ccccc1 | inactive
2 | CNC(=O)C[C@H]1CC[C@@H]2[C@H](COc3ccc(NC(=O)c4ccc(OC)cc4)cc3C(=O)N2C)O1 | inactive
3 | CC(C)C(=O)Nc1ccc2c(c1)C(=O)N(C)[C@@H]1CC[C@H](CC(=O)NCc3cccc(F)c3)O[C@H]1CO2 | inactive
4 | C[C@H](CO)N1C[C@H](C)[C@@H](CN(C)CC2CCCCC2)Oc2c(NS(=O)(=O)c3cccs3)cccc2C1=O | inactive
5 | Cc1cc(C(=O)Nc2ccc3c(c2)C(=O)N(C)[C@@H]2CC[C@H](CC(=O)N[C@@H](C)c4ccccc4)O[C@H]2CO3)no1 | inactive
6 | c1ccc(CCCNCCCn2cnc3c(OCc4ccccc4)ncnc32)cc1 | inactive
7 | CCC(=O)N1C[C@H]2[C@@H](c3ccccc31)[C@H](CO)N2Cc1cc(F)ccc1F | inactive
8 | COc1cccc(C(=O)Nc2ccc3c(c2)C(=O)N(C)[C@@H]2CC[C@@H](CC(=O)NCc4ccc(F)cc4)O[C@@H]2CO3)c1 | inactive
9 | CN1C(=O)c2cc(NC(=O)c3ccc(C(F)(F)F)cc3)ccc2OC[C@H]2O[C@H](CC(=O)O)CC[C@@H]21 | inactive
10 | C/C=C/c1ccc([C@H]2[C@H](CO)N[C@H]2CN(CC(C)C)C(=O)c2ccccn2)cc1 | inactive
11 | CCNC(=O)Nc1ccc2c(c1)C(=O)N(C)[C@@H]1CC[C@H](CC(=O)NCC3CC3)O[C@@H]1CO2 | inactive
12 | CCCC(=O)Nc1ccc2c(c1)C(=O)N(C)[C@@H]1CC[C@H](CC(=O)NCc3cccc(F)c3)O[C@H]1CO2 | inactive
13 | CNC(=O)C[C@@H]1CC[C@@H]2[C@H](COc3ccc(NC(=O)Nc4ccc(Cl)cc4)cc3C(=O)N2C)O1 | inactive
14 | Fc1ccccc1-c1nc(-c2ccncc2)no1 | inactive
15 | COc1cccc(-c2nn(-c3ccccc3)cc2CO)c1 | inactive
16 | CN1C(=O)c2cc(NC(=O)c3cccc(F)c3)ccc2OC[C@@H]2O[C@@H](CC(=O)NC3CCC3)CC[C@@H]21 | inactive
17 | COCC(=O)NC[C@H]1N[C@H](CO)[C@H]1c1ccc(C2=CCCC2)cc1 | inactive
18 | CN(C[C@@H]1[C@@H](c2ccccc2)[C@H](CO)N1C(=O)C1CCC1)C(=O)c1ccccn1 | inactive
19 | COC(=O)c1cc(NS(=O)(=O)c2ccc3c(c2)CCC(=O)N3)cc(C(=O)OC)c1 | inactive
20 | COc1ccc(CNCCC(c2ccc(OC)cc2)c2ccccc2OC)cc1 (stereo not given) | inactive

Row | Structure (SMILES) | outcome
21 | COCC(=O)Nc1ccc2c(c1)C(=O)N(C)[C@@H]1CC[C@H](CC(=O)NC3CCCC3)O[C@H]1CO2 | inactive
22 | CC(C)C(=O)Nc1ccc2c(c1)C(=O)N(C)[C@@H]1CC[C@H](CC(=O)O)O[C@H]1CO2 | inactive
23 | COCC(=O)N(C[C@@H]1N[C@H](CO)[C@H]1c1ccc(C2=CCCC2)cc1)C(C)C | inactive
24 | CCN(C[C@@H]1[C@@H](c2ccccc2)[C@@H](CO)N1C(=O)COC)S(C)(=O)=O | inactive
25 | COc1cccc(CNC(=O)C[C@@H]2CC[C@@H]3[C@@H](COc4ccc(NC(C)=O)cc4C(=O)N3C)O2)c1 | inactive
26 | CCCNC(=O)N1[C@H](CNC(=O)c2ccc(F)cc2)[C@H](c2ccccc2)[C@@H]1CO | inactive
27 | C[C@@H]1CN([C@H](C)CO)S(=O)(=O)c2ccc(/C=C/c3ccccc3)cc2O[C@@H]1CN(C)C(=O)c1cccnc1 | inactive
28 | COc1cccc(S(=O)(=O)N(C)C[C@@H]2Oc3cc(C4=CCCC4)ccc3S(=O)(=O)N([C@H](C)CO)C[C@@H]2C)c1 | inactive
29 | CCN(C[C@H]1N[C@@H](CO)[C@@H]1c1ccc(C2=CCCC2)cc1)C(=O)c1cccnc1 | inactive
30 | CNC(=O)C[C@H]1CC[C@H]2[C@@H](COc3ccc(NC(=O)C(C)C)cc3C(=O)N2C)O1 | inactive
31 | C/C=C/c1ccc([C@@H]2[C@@H](CO)N[C@@H]2CN(C(=O)C2CCC2)C(C)C)cc1 | inactive
32 | C/C=C/c1ccc([C@@H]2[C@@H](CN(C)C(=O)CC)N(C(=O)NC(C)C)[C@H]2CO)cc1 | inactive
33 | CCC(=O)N1[C@H](CO)[C@H]2c3ccccc3N(C(=O)CC(F)(F)F)C[C@H]21 | inactive
34 | CC(=O)N(C)C[C@H]1[C@@H](c2ccc(-c3ccc(F)cc3)cc2)[C@@H](CO)N1C(C)=O | inactive
35 | CN1C(=O)c2cc(NC(=O)Nc3cccc(Cl)c3)ccc2OC[C@H]2O[C@@H](CC(=O)NCCc3ccncc3)CC[C@H]21 | inactive
36 | C/C=C/c1ccc([C@@H]2[C@@H](CO)N(C(C)=O)[C@@H]2CN(C)C(=O)c2ccccn2)cc1 | inactive
37 | CCCNC(=O)Nc1ccc2c(c1)C(=O)N(C)[C@H]1CC[C@@H](CC(=O)NCC3CCCCC3)O[C@@H]1CO2 | inactive
38 | CO[C@@H]1CN(C)C(=O)c2ccc(NC(=O)c3nc4ccccc4s3)cc2OC[C@H](C)N(Cc2cccnc2)C[C@H]1C | inactive
39 | COC(=O)C[C@H]1CC[C@@H]2[C@@H](COc3ccc(NC(=O)Nc4ccc(Cl)cc4)cc3C(=O)N2C)O1 | inactive
40 | COCC(=O)N(C)C[C@H]1Oc2cc(-c3ccc(C#N)cc3)ccc2S(=O)(=O)N([C@@H](C)CO)C[C@H]1C | inactive
